High-throughput results as filed in PubChem.
ERb coact inh = blocks coactivator binding to human estrogen receptor beta; TR-FRET ER-beta LBD / SRC1-Cy5 peptide binding; receptor agonist-loaded with 1 µM estradiol; inhibition, % at 25.6 µM; 1.3% of 86,000 active; AID 633;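 active = compounds whose percent inhibition of the receptor-coactivator binding signal exceeds about 50% in the single-dose screen, limit read from the data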
ERa coact inh = ER-alpha (human) coactivator binding inhibition; AID 629; P03372; inhibition, % at 25.6 µM; 1.7% of 86,000 active; TR-FRET ER-alpha LBD / SRC-1 peptide, estradiol-bound; in the data active = inhibition above about 50%
ERa coact pot = enhances coactivator binding to human estrogen receptor alpha. P03372. TR-FRET ERalpha-LBD/SRC-Cy5 coactivator binding, 2 h; 100 = basal binding, no effect. coactivator binding (% of control), % at 25.6 µM. 1.3% of 86,000 active; in the data active = activity above about 200%;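 also: binding measured in presence of low estradiol as agonist stimulus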
PLK1 kinase inh = inhibitors of human PLK1 kinase; recombinant PLK1 kinase, TR-FRET peptide phosphorylation; inhibition, % at 10 µM; AID 619; P53350; 0.53% of 97,000 active;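 active = inhibition of 50% or more in the single-concentration screen; inactive = inhibition below 50%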
Smad3 FoxH1 inh = inhibitors of human Smad3 transcription factor binding; P84022; TR-FRET Smad3/Dy647-FoxH1 peptide binding, europium anti-His; inhibition, % at 25 µM; 0.29% of 88,000 active; AID 630;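 active = compounds that reduce the energy-transfer binding signal between the protein and its labelled peptide by more than half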
Target sequence (P84022 whole entry, looked up): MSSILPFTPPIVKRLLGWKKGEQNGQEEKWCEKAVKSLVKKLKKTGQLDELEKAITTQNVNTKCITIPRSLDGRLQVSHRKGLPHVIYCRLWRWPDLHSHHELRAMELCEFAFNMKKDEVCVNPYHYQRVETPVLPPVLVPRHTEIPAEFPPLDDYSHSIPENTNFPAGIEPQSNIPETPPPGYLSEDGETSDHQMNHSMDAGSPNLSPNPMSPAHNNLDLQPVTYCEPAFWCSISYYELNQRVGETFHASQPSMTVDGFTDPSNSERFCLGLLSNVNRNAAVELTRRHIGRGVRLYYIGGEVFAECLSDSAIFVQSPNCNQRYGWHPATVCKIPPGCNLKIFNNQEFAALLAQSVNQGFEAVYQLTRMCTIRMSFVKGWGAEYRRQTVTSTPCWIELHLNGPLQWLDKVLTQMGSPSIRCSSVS
Plk1 PBD FP = inhibitors of human Plk1 polo box domain binding; P53350; Plk1 PBD phosphopeptide binding, fluorescence polarization; inhibition, %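 (tested at about 20 µM)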; 0.13% of 97,000 active; in the data active = inhibition above about 34%, passing the limit was not always enough
Each line names hits and unclear results; the compound was inactive in the other large screens; [ ] = remark or other dose. Shown are actives, neighbours in structure and some others; about 3.3% of the full set was active somewhere.

O=C(CSc1ncnc2c1oc1ccccc12)Nc1ccc2c(c1)OCCO2	ERb coact inh 57[fluorescence artefact?], ERa coact pot 765[fluorescence artefact?]
COc1ccc2c(c1)c(=O)oc1cc3occ(C(C)(C)C)c3cc12	none
COC1CCCCC1NS(=O)(=O)c1ccccc1 (stereo not given)	none
O=C(Cc1ccc(S(=O)(=O)N2CCOCC2)s1)Nc1nc2c(s1)CCCC2	ERb coact inh 81[fluorescence artefact?], ERa coact inh 83
CNC[C@@H](SC)c1ccc(O)c(O)c1	none (no result: ERb coact inh, ERa coact inh, ERa coact pot, PLK1 kinase inh, Plk1 PBD FP)
CCCCn1c(NC(=O)CC)c(C#N)c2nc3ccccc3nc21	ERa coact inh 72, ERa coact pot 221[fluorescence artefact?]
CCOC(=O)CSc1nc2cc(OCC)ccc2cc1C#N	ERa coact pot 351[fluorescence artefact?] (no result: PLK1 kinase inh, Plk1 PBD FP)
COc1ccc2cc(C#N)c(SCC(=O)NNC(=O)Cc3ccccc3)nc2c1	none (no result: ERb coact inh, ERa coact inh, ERa coact pot, Smad3 FoxH1 inh)
CCOC(=O)CSc1nc(-c2ccncc2)ccc1C#N	none
CC(C)N1CCc2c(sc(N)c2C#N)C1	none (no result: PLK1 kinase inh, Plk1 PBD FP)
COc1ccc(NC(=O)CSc2nc3ccccc3c(=O)n2CCCN2CCCCC2)c(OC)c1	none
CC1(C)CC(=O)C2=C(C1)OC(N)=C(C#N)C2Cc1ccccc1 (stereo not given)	none
O=C(Cc1coc2cc3c(cc12)CCC3)OCc1cc(=O)n2c(n1)sc1ccccc12	ERb coact inh 71.9, ERa coact inh 75.9
COc1cccc(N(C(=O)CNC(=O)c2ccco2)C(C(=O)NC2CCCCC2)c2ccncc2)c1 (stereo not given)	none
COc1ccc2c(c1)c(=O)oc1cc3oc(C)c(C)c3cc12	ERb coact inh 56.6, ERa coact inh 67.0
COc1ccc2c(c1)N(CC[C@H]1CCCCN1C)c1ccccc1S2	none (no result: ERb coact inh, ERa coact inh, ERa coact pot, PLK1 kinase inh, Plk1 PBD FP)
CCOC(=O)c1c(Nc2nc(C)c(C(=O)NC)s2)sc(C)c1C	ERa coact inh 69
COc1ccc(OC)c(-c2cc(C(=O)Nc3cc(C)on3)no2)c1	ERa coact pot 245[fluorescence artefact?]
CC1(C)CC(=O)C2=C(C1)NC(SCC(=O)Nc1ccccc1)=C(C#N)C2c1ccco1 (stereo not given)	none
COc1ccccc1NC(=O)C1=C(C)NC(SCC(=O)c2ccccc2)=C(C#N)C1c1ccco1 (stereo not given)	ERa coact pot 277.8[fluorescence artefact?]
CCOc1cccc2cc(-c3nnc(NCc4ccco4)s3)c(=O)oc12	ERa coact inh 53
COCCOC(=O)C1=C(C)NC(SCC(=O)NC(C)(C)C)=C(C#N)C1c1ccco1 (stereo not given)	none
O=C1OC(Nc2ccc3c(c2)OCO3)c2ccccc21 (stereo not given)	ERb coact inh 52
CCOc1ccc2cc(C#N)c(SCC(=O)NC(C)CC)nc2c1 (stereo not given)	ERa coact pot 337[fluorescence artefact?]
CC(=O)Nc1ccc(OC(F)(F)C(F)F)c(NC(C)=O)c1	none (no result: ERb coact inh, ERa coact inh, ERa coact pot, Smad3 FoxH1 inh)
CN(Cc1cc(Br)cc(Br)c1O)Cc1c(O)ccc2ccccc12	none (no result: ERb coact inh, ERa coact inh, ERa coact pot, PLK1 kinase inh, Plk1 PBD FP)
Cc1ccc2oc(-c3ccc(NC(=O)c4cccnc4)cc3)nc2c1	ERa coact pot 248.5
Cn1c(SCC(=O)Nc2ccc(N3CCOCC3)cc2)nnc1-c1ccccc1	none
O=c1c2c([nH]c3ccc(Br)cc13)CCCC2	none (no result: PLK1 kinase inh, Plk1 PBD FP)
CCOc1ccc2cc(C#N)c(SCC(=O)N3CCC(C)CC3)nc2c1	ERa coact pot 337[fluorescence artefact?]
COCCCn1c(SCC(=O)Nc2ccc(NC(=O)c3ccco3)c(OC)c2)nc2ccccc2c1=O	ERa coact pot 213.0[fluorescence artefact?]
CC(C)C(=O)c1cc2c(cc1NC(=O)c1cccs1)OCCO2	none
CCN1CCc2c(sc(N)c2C#N)C1	ERb coact inh 77[fluorescence artefact?], ERa coact inh 65[fluorescence artefact?]
O=C(Nc1ccc(-c2nc3ncccc3o2)cc1)c1ccc(Br)o1	ERa coact pot 269[fluorescence artefact?]
CSc1nnc2c3cc(F)ccc3n(Cc3ccccc3)c2n1	ERa coact pot 336 (no result: PLK1 kinase inh, Plk1 PBD FP)
O=C(Nc1cccc(C(=O)N2CCOCC2)c1)c1cccnc1	none
C=CCOC(=O)C1=C(C)NC(SCC(=O)Nc2ccc(C)c(Cl)c2)=C(C#N)C1c1ccco1 (stereo not given)	ERa coact inh 94.2[fluorescence artefact?]
CCN1CCC(O)([C@H](C(=O)O)c2ccccc2)CC1	none (no result: ERb coact inh, ERa coact inh, ERa coact pot, PLK1 kinase inh, Plk1 PBD FP)
CCCCn1c(NC(=O)c2ccccc2Cl)c(C#N)c2nc3ccccc3nc21	Smad3 FoxH1 inh 80
CCC(=O)Nc1c(C#N)c2nc3ccccc3nc2n1-c1ccccc1C	none (no result: PLK1 kinase inh, Plk1 PBD FP)
C=C(C)C(=O)Nc1ccc(OC(F)(F)C(F)F)c(NC(=O)C(=C)C)c1	ERa coact pot 210
CCCCn1c(SCC(N)=O)nc2c(sc3ccccc32)c1=O	ERa coact inh 53[fluorescence artefact?], ERa coact pot 263
COc1cccc(-c2[nH]nc3c2C(c2ccsc2)C(C#N)=C(N)O3)c1 (stereo not given)	none (no result: ERb coact inh, ERa coact inh, ERa coact pot, Smad3 FoxH1 inh)
CC(C)(C[C@@]1(C)NC(=O)NC1=O)OCc1ccccc1	none (no result: ERb coact inh, ERa coact inh, ERa coact pot, PLK1 kinase inh, Plk1 PBD FP)
O=C(O)CCc1nc(-c2ccccc2-n2cccc2)no1	none (no result: ERb coact inh, ERa coact inh, ERa coact pot, PLK1 kinase inh, Plk1 PBD FP)
CC1=C(C#N)C(Nc2ccc(C)cn2)(C(F)(F)F)C(=O)N1 (stereo not given)	ERa coact pot 228[fluorescence artefact?]
CC(=O)[C@H](C(=N)C#N)C(=O)Nc1ccccc1	none (no result: ERb coact inh, ERa coact inh, ERa coact pot, PLK1 kinase inh, Plk1 PBD FP)
CCOc1ccccc1NC(=O)Cn1nnc(-c2ccc(OCC)c(OCC)c2)n1	ERa coact inh 53[fluorescence artefact?]
CCS(=O)(=O)N1CCCC(C(=O)NCCN(C)Cc2ccccc2)C1 (stereo not given)	none
O=C(O)CCSc1ncnc2nc[nH]c12	none (no result: ERb coact inh, ERa coact inh, ERa coact pot, PLK1 kinase inh, Plk1 PBD FP)
CCOC(=O)c1c(-c2ccccc2)oc2cc(CN(C)C)c(O)c(CN(C)C)c12	none
COc1ccc(-c2nnn(CC(=O)Nc3sc4c(c3C#N)CCCC4)n2)cc1	ERa coact inh 51[fluorescence artefact?]
C/C(=N\[N-]C(=[SH+])SCc1ccccc1)c1ccccn1.[Cl][Cu]	Smad3 FoxH1 inh 80.9 (no result: ERb coact inh, ERa coact inh, ERa coact pot, PLK1 kinase inh, Plk1 PBD FP)
Cc1ccccc1S(=O)(=O)O[C@@H]1NS(=O)(=O)c2ccccc21	none (no result: ERb coact inh, ERa coact inh, ERa coact pot, PLK1 kinase inh, Plk1 PBD FP)
Cn1c(CNC(=O)c2ccc(Cl)cc2)nnc1SCC(=O)Nc1sc2c(c1C#N)CCCC2	ERa coact pot 250
Cc1ccccc1C(=O)Nc1ccc(N2CCOCC2)nc1	none (no result: ERb coact inh, ERa coact inh, ERa coact pot, Smad3 FoxH1 inh)
c1ccc2c(CN3CCN(Cc4c[nH]c5ccccc45)CC3)c[nH]c2c1	none (no result: ERb coact inh, ERa coact inh, ERa coact pot, PLK1 kinase inh, Plk1 PBD FP)
CCOc1ccc(-c2nnn(CC(=O)Nc3cc(OC)ccc3OC)n2)cc1OCC	none
O=C(N/N=C/c1cccc(Oc2ccc([N+](=O)[O-])cc2[N+](=O)[O-])c1)c1cncc(Br)c1	ERa coact inh 96
O=C(O)c1ccc(C(=O)c2ccc3c(c2)C(=O)N(Cc2ccco2)C3=O)cc1	none
